Shiga toxin inh – A qHTS for Small Molecule Inhibitors of Shiga Toxin; Vero cells, Shiga toxin protein synthesis inhibition reporter; inhibition, % at 38.7 µM; 9.2% of 290,000 active; AID 2315, 2010; in the data active = inhibition mostly above about 28%, no sharp cut-off; inactive = mostly below about 43%; also: 0% is about no effect
Pf growth 48h – Primary qHTS for delayed death inhibitors of the malarial parasite plastid, 48 hour incubation; Potency, µM (doses to about 28.7 µM), inactives show top-dose activity change, negative = inhibition, usual class: inhibitors; 5.9% of 310,000 active; P. falciparum luciferase growth in erythrocytes, 48 h; also: potency is read from the fitted curve at half-maximal effect; % is scaled to controls: 0 for no effect and ±100 for the full control effect
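Read-out is firefly luciferase luminescence from an integrated reporter in P. falciparum, so falling signal marks reduced parasite growth. Infected erythrocytes were at 2% hematocrit and 0.1% parasitemia (final) in Albumax-supplemented RPMI 1640.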
CHX counter – Cycloheximide Counterscreen for Small Molecule Inhibitors of Shiga Toxin; max response, %; 12% of 300,000 active; cell reporter, cycloheximide protein synthesis inhibition counterscreen; in the data active = max response mostly above about 13%, no sharp cut-off; inactive = mostly below about 14%; also: read at 38.3 µM for the half of the compounds with a filed dose; 0% is about no effect
LmPK inh – qHTS Assay for Inhibitors of Leishmania Mexicana Pyruvate Kinase (LmPK) | purified LmPK, Kinase-Glo ATP luminescence, 1 h | Q27686 | Potency, µM (highest dose often 57.5 µM), for the others: at the highest dose activity change, negative = inhibition, actives largely listed as inhibitors | 0.37% of 290,000 active; also: potency is read from the fitted curve at half-maximal effect; % is scaled to controls: 0 for no effect and ±100 for the full control effect
Target sequence (Q27686 whole entry, looked up): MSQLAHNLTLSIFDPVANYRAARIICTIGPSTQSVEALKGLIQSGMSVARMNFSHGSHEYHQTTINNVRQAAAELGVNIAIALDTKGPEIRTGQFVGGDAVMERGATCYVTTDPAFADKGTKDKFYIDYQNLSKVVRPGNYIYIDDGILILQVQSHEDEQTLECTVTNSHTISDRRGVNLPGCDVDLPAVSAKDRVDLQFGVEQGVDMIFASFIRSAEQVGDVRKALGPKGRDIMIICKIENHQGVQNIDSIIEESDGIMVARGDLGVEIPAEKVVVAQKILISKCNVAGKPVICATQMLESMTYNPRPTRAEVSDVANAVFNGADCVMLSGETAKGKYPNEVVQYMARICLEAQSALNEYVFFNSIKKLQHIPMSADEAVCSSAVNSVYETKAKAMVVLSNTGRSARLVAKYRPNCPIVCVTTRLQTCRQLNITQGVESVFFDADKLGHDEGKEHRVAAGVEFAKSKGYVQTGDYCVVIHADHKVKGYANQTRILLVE
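In 50 mM imidazole pH 7.2 with 7 mM MgCl2, LmPK (0.1 nM) turned over PEP (0.5 mM) and ADP (0.1 mM) for 1 h at room temperature. Luciferase read-out of ATP.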
Pf growth 96h – Primary qHTS for delayed death inhibitors of the malarial parasite plastid, 96 hour incubation | P. falciparum luciferase reporter growth, 96 h | 6.9% of 320,000 active | AID 504834, 2011 | Potency, µM (top dose mostly 28.7 µM), without a hit: top-dose activity change, negative = inhibition, actives largely listed as inhibitors; also: potency is read from the fitted curve at half-maximal effect; % is scaled to controls: 0 for no effect and ±100 for the full control effect
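96 h incubation, 37 C, 5% CO2, of luciferase-reporter P. falciparum-infected RBCs (2% hematocrit, 0.05% parasitemia final) with test compounds; endpoint luminescence.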
Active calls of the source: *. Compounds with a hit are over-represented: about 22% of the library has one in this group of screens. Unless noted, calls follow the shape of the dose curve; as a rule, active = well fitted inhibition curve with a large enough effect; inconclusive = small, poorly fitted or top-dose-only effect, or another doubt; inactive = no such curve, though single readings can be large or run the other way.

What do the screens show for `O=C(c1ccccc1F)N(Cc1ccc(F)cc1)C1CCS(=O)(=O)C1` (configuration not stated)?
Shiga toxin inh: 2; Pf growth 48h: -4%; CHX counter: 1; LmPK inh: 0%

How did O=C(NC(=S)N1CCCCCC1)c1ccccc1 do in these assays?
Shiga toxin inh: -13; Pf growth 48h: inconclusive; CHX counter: 9; LmPK inh: -5%; Pf growth 96h: 14%

Results for CC(=C/c1ccc(C(C)C)cc1)/C=N/NC(=O)CSc1ccccn1 ?
Shiga toxin inh: 157*; Pf growth 48h: inconclusive; CHX counter: 71*; LmPK inh: 3%; Pf growth 96h: -15%

Results for O=[N+]([O-])C(/C=C(\Cl)[N+](=O)[O-])=C1N(Cc2ccc(Cl)nc2)CCN1Cc1ccc(Cl)nc1 ?
Shiga toxin inh: 16; Pf growth 48h: 2.3µM*; CHX counter: 7; LmPK inh: 1%; Pf growth 96h: 6.6µM*

How did CC(C)(C)c1ccc(CN2CCN([C@H](c3ccccc3)c3ccc(Cl)cc3)CC2)cc1 do in these assays?
Pf growth 48h: 17µM*; Pf growth 96h: 7.6µM*

What do the screens show for `COc1ccc(NC2CCCN(C(=O)C3=NN(C)C(=O)CC3)C2)cc1OC` (configuration not stated)?
Shiga toxin inh: 8; Pf growth 48h: 17%; CHX counter: 1; LmPK inh: 5%; Pf growth 96h: -25%

What do the screens show for `Cc1ccc(N2C(=O)CSC2c2cccnc2)c(Cl)c1` (configuration not stated)?
Shiga toxin inh: 5; Pf growth 48h: inconclusive; CHX counter: 16; LmPK inh: -1%; Pf growth 96h: inconclusive

Results for CCOc1cc(NC(=O)c2ccccn2)c(OCC)cc1NC(=O)CC(C)C ?
Shiga toxin inh: -3; Pf growth 48h: 13µM*; CHX counter: -2; LmPK inh: 0%; Pf growth 96h: 3.7µM*

How did Cc1ccccc1CC(=O)Nc1sc(C(C)C)cc1C(=O)N1CCOCC1 do in these assays?
Shiga toxin inh: -12; Pf growth 48h: inconclusive; CHX counter: -3; LmPK inh: -14%; Pf growth 96h: 101%

Results for CCC(=O)Nc1ccc2c(c1)ncn2-c1ccc(OC)cc1 ?
Shiga toxin inh: 66*; Pf growth 48h: -11%; CHX counter: 46*; LmPK inh: 2%; Pf growth 96h: 98%

What do the screens show for `CN(c1ccccc1)S(=O)(=O)c1ccc(NC(=O)c2ccc(-c3ccccc3)cc2)cc1`?
Shiga toxin inh: -15; Pf growth 48h: inconclusive; CHX counter: 2; LmPK inh: 3%; Pf growth 96h: inconclusive

Results for COc1ccc(C(=O)N[C@H](C(=O)Nc2sccc2C(N)=O)C(C)C)cc1 ?
Shiga toxin inh: 20; Pf growth 48h: -23%; CHX counter: 5; LmPK inh: 2%; Pf growth 96h: 13%

What do the screens show for `CC(=O)c1cn(N2CCCCC2)c(=O)[nH]c1=O`?
Shiga toxin inh: -5; Pf growth 48h: 19%; CHX counter: -5; LmPK inh: 4%; Pf growth 96h: 33%

What do the screens show for `COc1ccc(C(=O)Nc2ccc(NC(=O)c3cc(OC)c(OC)c(OC)c3)cn2)cc1`?
Shiga toxin inh: 15; Pf growth 48h: 2.1µM*; CHX counter: 2; LmPK inh: -2%; Pf growth 96h: 32%

Results for CC(=C/c1ccccc1)/C=N/NC(=O)c1cnccn1 ?
Shiga toxin inh: 51*; CHX counter: 30*; LmPK inh: -1%; Pf growth 96h: 29%

How did COc1ccc(/C=C/C(=O)Oc2cc(C)[nH]c(=O)c2[N+](=O)[O-])cc1OC do in these assays?
Shiga toxin inh: 164*; Pf growth 48h: -5%; CHX counter: 59*; LmPK inh: 0%; Pf growth 96h: 7%

Results for Cc1c(C(=O)N2CCCCC2)c(S(=O)(=O)Nc2ccc(F)cc2F)c(C)n1C ?
Shiga toxin inh: 2; Pf growth 48h: 29%; CHX counter: 10; LmPK inh: 0%; Pf growth 96h: inconclusive

How did CCOC(=O)C1CCCN(C(=O)c2cn(CC)c3ccc(S(=O)(=O)N4CCCC4)cc3c2=O)C1 (configuration not stated) do in these assays?
Shiga toxin inh: -9; Pf growth 48h: 12µM*; CHX counter: -3; LmPK inh: -1%

What do the screens show for `O=C(NCc1ccc2c(c1)OCO2)c1cc(Cl)ccc1Cl`?
Pf growth 48h: 50%; CHX counter: 13*; LmPK inh: 0%; Pf growth 96h: 18%

How did Cc1ccc(/C=N/N2CCN(C3c4ccccc4-c4ccccc43)CC2)o1 do in these assays?
Shiga toxin inh: 25; Pf growth 48h: inconclusive; CHX counter: 9; LmPK inh: 4%; Pf growth 96h: -23%

Results for COc1ccc(CCNC(=S)NC2CCN(Cc3ccccc3)CC2)cc1 ?
Shiga toxin inh: 10; Pf growth 48h: inconclusive; CHX counter: 3; LmPK inh: 0%; Pf growth 96h: inconclusive

Results for COc1ccc(NC(=O)CC23CC4CC(C2)CC(n2nnc(C)n2)(C4)C3)cc1 ?
Shiga toxin inh: -10; Pf growth 48h: -9%; CHX counter: -3; LmPK inh: -9%; Pf growth 96h: 18%

How did NS(=O)(=O)c1ccc(NC(=O)c2cc(-c3cccs3)nc3ccccc23)cc1 do in these assays?
Shiga toxin inh: -18; Pf growth 48h: 26%; CHX counter: -3; LmPK inh: 2%; Pf growth 96h: 0.41µM*

Results for O=C(O)c1cn(-c2ccc(N3CCCC3)c(F)c2)c2c(F)c(F)c(F)cc2c1=O ?
Shiga toxin inh: -11; Pf growth 48h: 19%; CHX counter: 0; LmPK inh: 0%; Pf growth 96h: 2%

What do the screens show for `CN(C)CCn1c(NC(=O)c2ccc(Cl)cc2)nc2ccccc21`?
Shiga toxin inh: 89*; Pf growth 48h: inconclusive; CHX counter: 38*; LmPK inh: 5%

Results for Cc1cc(C)cc(NC(=O)c2cc(C)nc3ccccc23)c1 ?
Shiga toxin inh: -15; Pf growth 48h: inconclusive; CHX counter: -1; LmPK inh: -3%; Pf growth 96h: 12µM*

Results for Cc1nn2c(N)c(C#N)cnc2c1-c1ccccc1 ?
Shiga toxin inh: 24; Pf growth 48h: 46%; CHX counter: 16; LmPK inh: -9%

Results for COc1ccc(-c2csc(NC(=O)C(CC(=O)O)N3CCOCC3)n2)cc1 (configuration not stated) ?
Shiga toxin inh: -13; Pf growth 48h: 1.3µM*; CHX counter: -1; LmPK inh: 0%; Pf growth 96h: 12µM*

Results for Cc1ccc(S(=O)(=O)N2CCC(=O)N(C(COCc3cccc(C(F)(F)F)c3)C(C)C)CC2)cc1 (configuration not stated) ?
Shiga toxin inh: 9; Pf growth 48h: inconclusive; CHX counter: -3; LmPK inh: 0%; Pf growth 96h: 10µM*

Results for O=C(OCCNc1nc(-c2ccccc2)nc2ccccc12)c1cccnc1 ?
Shiga toxin inh: -19; Pf growth 48h: -12%; CHX counter: 9; LmPK inh: 2%; Pf growth 96h: 14%

What do the screens show for `COc1ccc2c(c1)-c1nc(/N=C/c3cccc(OC)c3O)sc1CC2`?
Shiga toxin inh: 34; Pf growth 48h: 50%; CHX counter: 12; LmPK inh: inconclusive; Pf growth 96h: 21%

Screening data as filed in PubChem.
